Results taken from PubChem BioAssay AID1159580 (chemical genetic matrix, 2015).
Screen size: about 5,500 compounds; about 2,000 (36%) were called active. Roughly 18% stayed inconclusive and do not appear here. Cut-off read from the data, not from the text of the source: active = normalized growth mostly below about 0.91 (no sharp cut-off); inconclusive = no clear call, values can overlap the other calls; inactive = mostly above about 0.92. The list shows a part of the results.

Assay: chemical genetic growth profiling, strain panel (AID 1159580);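 note: tested at 20 µM; growth read once vehicle control cultures reached saturation at 30 °C; 1 = growth at the plate median or of vehicle wells; lower values mean less growth of the strain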
Settings: growth OD

Measured: normalized growth

CC(=O)O.CC(=O)O.[Cd]
active: S. cerevisiae deletion strains, locus YJR043C, strain POL32, active compounds read low 0.298 | S. cerevisiae deletion strains, locus YJR075W, strain HOC1, active compounds read low 0.202 | S. cerevisiae deletion strains, locus YKL009W, strain mrt4, active compounds read low 0.639 | S. cerevisiae deletion strains, locus YKL068W, active compounds read low 0.651 | S. cerevisiae deletion strains, locus YKL085W, strain MDH1 (second series), active compounds read low 0.372 | S. cerevisiae deletion strains, locus YKL085W, strain MDH1, active compounds read low 0.372 | S. cerevisiae deletion strains, locus YKL160W, strain elf1, active compounds read low 0.533 | S. cerevisiae deletion strains, locus YKL190W, strain CNB1, active compounds read low 0.125 | S. cerevisiae deletion strains, locus YKR001C, strain vps1, active compounds read low 0.12 | S. cerevisiae deletion strains, locus YKR026C, strain gcn3, active compounds read low 0.82 | S. cerevisiae deletion strains, locus YKR091W, strain srl3, active compounds read low 0.793 | S. cerevisiae deletion strains, locus YLL001W, strain dnm1, active compounds read low 0.68 | S. cerevisiae deletion strains, locus YLL026W, active compounds read low 0.603 | S. cerevisiae deletion strains, locus YLL041C, strain sdh2, active compounds read low 0.785 | S. cerevisiae deletion strains, locus YLR027C, strain aat2, active compounds read low 0.664 | S. cerevisiae deletion strains, locus YLR039C, strain RIC1, active compounds read low 0.166 | S. cerevisiae deletion strains, locus YLR058C, strain SHM2, active compounds read low 0.154 | S. cerevisiae deletion strains, locus YLR102C, strain apc9, active compounds read low 0.464 | S. cerevisiae deletion strains, locus YLR221C, strain rsa3, active compounds read low 0.669 | S. cerevisiae deletion strains, locus YLR258W, strain gsy2, active compounds read low 0.698 | S. cerevisiae deletion strains, locus YLR262C, strain YPT6 (second series), active compounds read low 0.403 | S. cerevisiae deletion strains, locus YLR262C, strain YPT6, active compounds read low 0.133 | S. cerevisiae deletion strains, locus YLR268W, strain sec22, active compounds read low 0.158 | S. cerevisiae deletion strains, locus YLR320W, strain mms22, active compounds read low 0.696 | S. cerevisiae deletion strains, locus YLR330W, strain CHS5, active compounds read low 0.811 | S. cerevisiae deletion strains, locus YLR342W, strain FKS1 (second series), active compounds read low 0.311 | S. cerevisiae deletion strains, locus YLR342W, strain FKS1, active compounds read low 0.862 | S. cerevisiae deletion strains, locus YLR357W, strain rsc2, active compounds read low 0.522 | S. cerevisiae deletion strains, locus YLR370C, strain arc18, active compounds read low 0.313 | S. cerevisiae deletion strains, locus YLR371W, strain rom2, active compounds read low 0.188 | S. cerevisiae deletion strains, locus YLR384C, strain iki3, active compounds read low 0.804 | S. cerevisiae deletion strains, locus YLR418C, strain cdc73, active compounds read low 0.175 | S. cerevisiae deletion strains, locus YML016C, strain PPZ1, active compounds read low 0.224 | S. cerevisiae deletion strains, locus YML032C, strain rad52, active compounds read low 0.313 | S. cerevisiae deletion strains, locus YML120C, strain ndi1, active compounds read low 0.695 | S. cerevisiae deletion strains, locus YML124C, strain tub3, active compounds read low 0.304 | S. cerevisiae deletion strains, locus YMR058W, strain fet3, active compounds read low 0.0708 | S. cerevisiae deletion strains, locus YMR078C, strain ctf18, active compounds read low 0.462 | S. cerevisiae deletion strains, locus YMR125W, strain sto1, active compounds read low 0.87 | S. cerevisiae deletion strains, locus YMR129W, active compounds read low 0.802 | S. cerevisiae deletion strains, locus YMR205C, strain PFK2, active compounds read low 0.675 | S. cerevisiae deletion strains, locus YMR223W, strain ubp8, active compounds read low 0.271 | S. cerevisiae deletion strains, locus YMR231W, strain pep5, active compounds read low 0.179 | S. cerevisiae deletion strains, locus YMR263W, strain SAP30, active compounds read low 0.221 | S. cerevisiae deletion strains, locus YMR307W, strain GAS1, active compounds read low 0.172 | S. cerevisiae deletion strains, locus YNL067W, strain RPL9B, active compounds read low 0.289 | S. cerevisiae deletion strains, locus YNL071W, strain lat1, active compounds read low 0.757 | S. cerevisiae deletion strains, locus YNL128W, strain TEP1, active compounds read low 0.234 | S. cerevisiae deletion strains, locus YNL153C, strain GIM3, active compounds read low 0.468 | S. cerevisiae deletion strains, locus YNL209W, strain ssb2, active compounds read low 0.583 | S. cerevisiae deletion strains, locus YNL233W, strain BNI4, active compounds read low 0.394 | S. cerevisiae deletion strains, locus YNL248C, strain rpa49, active compounds read low 0.765 | S. cerevisiae deletion strains, locus YNL250W, strain rad50, active compounds read low 0.269 | S. cerevisiae deletion strains, locus YNL271C, strain bni1, active compounds read low 0.3 | S. cerevisiae deletion strains, locus YNL298W, strain CLA4, active compounds read low 0.345 | S. cerevisiae deletion strains, locus YNL307C, strain MCK1, active compounds read low 0.124 | S. cerevisiae deletion strains, locus YNL322C, strain KRE1 (second series), active compounds read low 0.547 | S. cerevisiae deletion strains, locus YNL322C, strain KRE1, active compounds read low 0.139 | S. cerevisiae deletion strains, locus YNR049C, strain mso1, active compounds read low 0.819 | S. cerevisiae deletion strains, locus YNR052C, strain pop2, active compounds read low 0.164 | S. cerevisiae deletion strains, locus YOL006C, strain TOP1, active compounds read low 0.153 | S. cerevisiae deletion strains, locus YOL147C, strain pex11, active compounds read low 0.32 | S. cerevisiae deletion strains, locus YOR001W, strain rrp6, active compounds read low 0.752 | S. cerevisiae deletion strains, locus YOR061W, strain CKA2, active compounds read low 0.269 | S. cerevisiae deletion strains, locus YOR069W, strain VPS5, active compounds read low 0.222 | S. cerevisiae deletion strains, locus YOR070C, strain gyp1, active compounds read low 0.669 | S. cerevisiae deletion strains, locus YOR080W, strain dia2, active compounds read low 0.851 | S. cerevisiae deletion strains, locus YOR083W, strain WHI5, active compounds read low 0.59 | S. cerevisiae deletion strains, locus YOR106W, strain vam3, active compounds read low 0.408 | S. cerevisiae deletion strains, locus YOR136W, strain idh2, active compounds read low 0.263 | S. cerevisiae deletion strains, locus YOR144C, strain elg1, active compounds read low 0.461 | S. cerevisiae deletion strains, locus YOR184W, strain ser1, active compounds read low 0.25 | S. cerevisiae deletion strains, locus YOR265W, strain rbl2, active compounds read low 0.769 | S. cerevisiae deletion strains, locus YOR270C, strain vph1, active compounds read low 0.405 | S. cerevisiae deletion strains, locus YOR316C, strain cot1, active compounds read low 0.356 | S. cerevisiae deletion strains, locus YPL051W, strain arl3, active compounds read low 0.207 | S. cerevisiae deletion strains, locus YPL055C, strain LGE1, active compounds read low 0.169 | S. cerevisiae deletion strains, locus YPL078C, strain atp4, active compounds read low 0.707 | S. cerevisiae deletion strains, locus YPL240C, strain hsp82, active compounds read low 0.731 | S. cerevisiae deletion strains, locus YPL241C, strain CIN2, active compounds read low 0.271 | S. cerevisiae deletion strains, locus YPR119W, strain clb2, active compounds read low 0.433 | S. cerevisiae deletion strains, locus YPR141C, strain kar3, active compounds read low 0.418 | S. cerevisiae deletion strains, locus YPR163C, strain tif3, active compounds read low 0.441 | S. cerevisiae deletion strains, locus YPR167C, strain met16, active compounds read low 0.387 | S. cerevisiae deletion strains, strain wtn01, active compounds read low 0.254 | S. cerevisiae strains, strain wild type, active compounds read low 0.13
inactive: S. cerevisiae deletion strains, locus YOL012C, strain htz1 0.261 | S. cerevisiae deletion strains, locus YOR290C, strain snf2, active compounds read low 0.927 | S. cerevisiae deletion strains, locus YPL106C, strain sse1, active compounds read low 1.01
